LDHA block – blocks human lactate dehydrogenase A; activity change, % (values are at about 110 or 230 µM); purified LDHA, NADH/diaphorase-resazurin fluorescence; active compounds read low; 480,000 tested, 0.15% active; P00338; AID 1347041; in the data active means activity change below about -30%; inconclusive means mostly about -25% to -30%;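 further: plate controls were DMSO wells for no effect and wells without enzyme for full effect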
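LDH5 2 nM; NADH 0.06 mM, pyruvate 0.2 mM; 200 mM Tris pH 7.4, EDTA, Tween-20; 5 min RT. Detection: diaphorase 0.133 mg/mL + resazurin 37 µM, fluorescence ex540/em590 at 0 and 20 min; normalized to enzyme-free and DMSO wells.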
BCR signal inh – blocks chronic active B-cell receptor signaling | ABC-DLBCL IkBa-CBG/CBR reporter, luminescence ratio, 4 h | Potency, µM (series often up to 46.1 µM), inactives show at the top dose activity change, negative = inhibition, usual class: inhibitors | 340,000 tested, 0.05% active; active means well fitted inhibition curve with a large enough effect in the signal ratio, with a control signal flat, not every such curve was filed as active; inconclusive means small, poorly fitted or top-dose-only effect, or effect the other way, or a change in a side signal; the % refers to the signal ratio;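 further: potency means the concentration at half of the fitted maximal effect; plate controls were basal doxycycline-induced cells for no effect and cells given 10 µM MG132 for full effect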
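TMD8 human ABC-DLBCL cells with doxycycline-inducible IκBα–green luciferase fusion and unfused red luciferase, in 0.5% FBS medium; compounds up to 46 uM, 4 h at 37C. Green/red luminescence ratio, filter-overlap corrected, fitted to concentration-response curves.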
hERG WT inh – inhibitors of human wildtype KCNH2 potassium channel. 340,000 tested, 0.37% active. activity change, % at 1.84 µM. U2OS, BacMam KCNH2, thallium flux FluxOr; active compounds read low. Q12809;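 active means maximum activity change below -70%; inconclusive means maximum activity change between -70% and -50%; inactive means maximum activity change above -50%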; further: on the % scale 0 is the no-effect control and ±100 the full control effect
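U2OS cells transduced with wild-type KCNH2 virus are loaded with FluxOr dye for 45 min, and thallium flux is measured in kinetic reads before and after stimulation buffer. Rate constants are normalized to DMSO controls.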
ClpP mod – qHTS Assay for Activators of ClpP. ATP-dependent Clp protease proteolytic subunit (Bacillus subtilis (strain 168)), P80244. purified B. subtilis ClpP, FRET peptide cleavage, 20 min. AID 651965, 2013. Potency, µM (doses to about 57.5 µM), for the others: top-dose activity change, negative = active. 340,000 tested, 1.9% active; active means well fitted falling curve with a large enough effect; inconclusive means small, poorly fitted or top-dose-only effect; inactive means no such curve, though single readings can be large or run the other way; further: potency means the concentration at half of the fitted maximal effect; the source files actives as falling curves though it sought activators and does not explain the sign; nearly all actives have a fitted effect of over 65% in size
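Purified B. subtilis ClpP, 10 microg/mL final in Tris/HCl pH8 with KCl, BSA, glycerol and Tween-20, cleaved an Abz/nitrotyrosine-quenched decapeptide. Fluorescence (ex 320, em 430) was read at 0 and 20 min at room temperature. Delta was normalized to 5.8 microM ADEP and DMSO/no-enzyme controls.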
KCNH2 3.1 block – KCNH2 3.1 (human) potassium channel inhibition. U2OS KCNH2 3.1, thallium flux FluxOr; active compounds read low. 340,000 tested, 0.95% active. activity change, % (tested at about 1.8 µM). AID 720553;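 active means maximum activity change below -70%; inconclusive means maximum activity change from -70% to -50%; inactive means maximum activity change above -50%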;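 further: thallium influx rate constant from kinetic fluorescence after stimulation buffer; on the % scale 0 is the no-effect control and ±100 the full control effect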
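Thallium flux read-out: FluxOr dye with Red40 quencher in HBSS/HEPES, 45 min at RT. Rate constants from kinetic reads were normalized to positive and negative DMSO controls. Cells: U2OS virally expressing the 3.1 isoform.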
ALOX12 inh – ALOX12 (human) lipoxygenase inhibition. purified 12hLO, xylenol orange hydroperoxide absorbance. 580,000 tested, 1.1% active. P18054. AID 1671190. Potency, µM (doses to about 108 µM), inactives show at the top dose activity change, negative = inhibition, hits mostly inhibitors; active means well fitted inhibition curve with a large enough effect; inconclusive means small, poorly fitted or top-dose-only effect, or another doubt; inactive means no such curve, though single readings can be large or run the other way; further: potency means the concentration at half of the fitted maximal effect; on the % scale 0 is the no-effect control and ±100 the full control effect
Target sequence (P18054 whole entry, looked up): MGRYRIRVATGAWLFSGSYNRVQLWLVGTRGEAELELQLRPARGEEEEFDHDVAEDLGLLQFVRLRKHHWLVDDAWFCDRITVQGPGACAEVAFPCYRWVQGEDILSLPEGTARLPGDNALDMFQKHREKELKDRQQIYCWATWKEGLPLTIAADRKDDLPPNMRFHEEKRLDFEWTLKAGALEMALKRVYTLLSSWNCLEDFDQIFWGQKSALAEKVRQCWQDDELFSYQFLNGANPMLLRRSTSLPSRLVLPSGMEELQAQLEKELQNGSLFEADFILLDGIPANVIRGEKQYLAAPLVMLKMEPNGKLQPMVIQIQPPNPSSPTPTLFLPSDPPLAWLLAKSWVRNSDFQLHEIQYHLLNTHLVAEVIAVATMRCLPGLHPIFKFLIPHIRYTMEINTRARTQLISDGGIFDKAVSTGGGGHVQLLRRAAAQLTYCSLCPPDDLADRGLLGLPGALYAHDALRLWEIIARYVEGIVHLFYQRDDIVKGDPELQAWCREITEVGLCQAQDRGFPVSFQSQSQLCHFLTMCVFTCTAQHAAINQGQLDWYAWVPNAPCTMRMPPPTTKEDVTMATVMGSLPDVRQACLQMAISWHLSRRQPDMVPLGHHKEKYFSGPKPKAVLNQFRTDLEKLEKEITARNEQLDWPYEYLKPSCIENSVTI
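Purified human 12hLO (150 nM final) in 25 mM Hepes, 0.01% Triton X-100, pH 7.0 was preincubated 15 min at room temperature with compound. Then 40 uM arachidonic acid was added, 30 min. Hydroperoxide was read by Fe-XO absorbance ratio 573/405 nm.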
The depositor's hits bear a star; ? = inconclusive; nt = no result shown; [ ] = another dose, or the depositor's remark. Shown are actives, neighbours in structure and some others; about 3% of the full set was active somewhere.

SMILES	LDHA block	BCR signal inh	hERG WT inh	ClpP mod	KCNH2 3.1 block	ALOX12 inh
COc1ccc(-c2n[nH]c(=S)n2CC(C)C)cc1	-12	-13%	-3	-11%	8	?
CCOC(=O)c1sc2nc(C)c3c(c2c1N)CC(C)(C)OC3	-3	?	8	28µM*	11	-2%
CCN(CC)c1ccc(C=Nc2c(C)cc(C)cc2C)cc1	36	nt	nt	nt	nt	?
O=C(c1cc(-c2ccco2)nc2ccccc12)N1CCCC1	3	nt	nt	nt	nt	?
CCN(Cc1ccccc1)C(=O)CN1C(=O)NC(CC)(c2ccc(F)cc2)C1=O (stereo not given)	-4	-2%	-83*	nt	-3	-15%
O=C(O)c1cc2c(ncc3c(=O)n(-c4ccccc4)[nH]c32)s1	-35*	nt	nt	1%	nt	-25%
COc1ccccc1Nc1nn2c(=O)c3ccc(C(=O)N4CCC(C)CC4)cc3nc2s1	0	?	8	-3%	7	?
CC(=O)Nc1ccc(NC(=O)COc2ccc([N+](=O)[O-])cc2)cc1	-11	-1%	-3	0%	-10	1%
CCOc1ccccc1-c1nc(C(N)=O)c2[nH]c(=O)n(-c3ccc(F)cc3)c2n1	-1	2%	-12	5%	-84*	-30%
CSc1ccc(-c2nc3ccc(C)cn3c2Nc2ccccc2C)cc1	-1	nt	nt	3.5µM*	nt	-14%
O=C(COc1cccc(F)c1)Nc1cccc2cccnc12	-4	nt	nt	nt	nt	14%
CN(C)c1ccc(C(=O)N2CCC3(CC2)NC(=O)N(c2cccc(F)c2)N3)cc1	nt	nt	nt	nt	nt	5µM*
COC(=O)c1cccc2c1-c1ccccc1/C2=N\NC(N)=O	-4	?	-147*	0%	-190*	0%
Cc1ccccc1C(=O)Nc1nnc(-c2ccc(C(C)(C)C)cc2)s1	-1	-5%	-4	?	-8	2%
FC(F)(F)c1cc(-c2ccccc2)nc2ncnn12	-18	?	0	28µM*	-1	-2%
CCOC(=O)Nc1nnc(-c2ccccc2OC)s1	-4	-10%	2	3.5µM*	2	21%
COc1ccc(C2Nc3ccccc3C(=O)N2c2ccccc2)cc1CSc1ccccn1 (stereo not given)	-1	?	2	32µM*	2	3%
O=C(c1cccn2c(=O)c3ccccc3nc12)N1CCN(Cc2ccc3c(c2)OCO3)CC1	-1	-2%	25	?	-12	11%
Cn1c(-c2ccc3nc(N)sc3c2)nc2cc(N)ccc21	-6	?	-2	10µM*	-3	-15%
Cc1ccc(-n2nc(CO)c(C(=O)NCCCCc3ccccc3)n2)cc1	0	nt	nt	10µM*	nt	-14%
COc1ccc(CNC(=O)c2cccc(Oc3ccccc3)c2)cc1	8	nt	nt	nt	nt	?
CNc1nnc(SCc2nnc(-c3ccccc3Br)o2)s1	0	nt	nt	nt	nt	?
Cc1ccc(C)c(-c2csc(NC(=O)C3=COCCO3)n2)c1	0	?	-1	nt	1	0%
COc1ccc(CNC(=O)C[C@@H]2CCNC[C@@H]2Cc2cc(-c3ccc(C(C)(C)C)cc3)on2)cc1	nt	nt	nt	nt	nt	18µM*
CCOCCOC(=O)COc1ccc2c(=O)c(Oc3cc(C)c(Cl)c(C)c3)coc2c1	1	nt	nt	nt	nt	?
SMILES	LDHA block	BCR signal inh	hERG WT inh	ClpP mod	KCNH2 3.1 block	ALOX12 inh
C[N+]1(CC(=O)OCCCC2CCCCC2)CCOCC1	2	nt	nt	nt	nt	11µM*
O=C(c1ccc(S(=O)(=O)N2CCCC2)cc1)N1CCC(CN2C(=O)c3cccc4cccc(c34)C2=O)CC1	1	-9%	-1	nt	-18	0%
COc1ccc2nc(Nc3ccccc3OC)sc2c1	0	?	1	nt	5	8%
O=c1c2ccccc2c(-c2cccs2)nn1CC(O)COCc1ccccc1F (stereo not given)	1	nt	nt	nt	nt	-5%
c1cnc2nc(-c3c[nH]c4ncccc34)[nH]c2c1	nt	nt	nt	nt	nt	40%[176 µM]
Cc1ccc(C)c(CNC(=O)CCc2conc2-c2cccc(F)c2)c1	nt	nt	nt	nt	nt	20%
CN(C)CCNC(=O)c1ccc2c(c1)NC(=O)C(CS(=O)(=O)Cc1cccc(Br)c1)N2 (stereo not given)	-1	-2%	nt	32µM*	nt	268%
Cc1nc(NC(=O)c2cnccn2)ccc1Br	-5	1µM*	-34	-2%	-8	-4%
CN(C)S(=O)(=O)N1CCCN(Cc2ccncc2)C(c2ccccc2)CC(=O)NCC1 (stereo not given)	nt	nt	nt	nt	nt	46%
CN(C)CCNC(=S)NC(=O)c1ccccc1	-4	nt	nt	nt	nt	27%
CCCCCNC(=O)C(c1ccccc1)n1c(=O)c(-c2cc3ccccc3[nH]2)nc2ccccc21 (stereo not given)	0	nt	nt	?	nt	-1%
COC(=O)c1[nH]c(C)c(/C(O)=C2\C(=O)C(=O)N(CCCn3ccnc3)C2c2ccncc2)c1C (stereo not given)	3	nt	nt	nt	nt	?
O=C(CSc1ccc(-c2nc3ccccc3[nH]2)cn1)Nc1ccc(S(=O)(=O)N2CCCC2)cc1	-1	?	0	20µM*	-28	3%
Cc1oc(-c2ccccc2)nc1C(=O)OCC(=O)NC(=O)NC1CCCC1	-1	nt	nt	nt	nt	7%
COc1ccc(NC(=O)CN(C)C(=O)c2sc3cc(Cl)ccc3c2Cl)cc1	-4	11%	26	28µM*	-6	-18%
Cc1ccccc1OCC(=O)Nc1ccc([N+](=O)[O-])cc1	-4	0%	-169*	-3%	-3	1%
COc1cc(/C=C/C(=O)c2ccc(O)cc2)cc(Cl)c1O	2	nt	nt	nt	nt	?
CCCCc1cc(=O)oc2c(C)c3c(cc12)C=CC1(CCCCC1)O3	1	nt	nt	nt	nt	9%
O=c1cc(/C=C/c2ccccc2)oc2c1ccc1ccccc12	0	0%	-2	28µM*	4	0%
COc1ccccc1N1CCN(CC(=O)Nc2ccnn2Cc2cccc(Cl)c2)CC1	-9	nt	nt	nt	nt	32%
CC1=C[C@@H](CNCc2ccncc2)[C@H](C(C)C)C[C@H]1Cc1nnc(-c2ccccc2F)o1	nt	nt	nt	nt	nt	64%[176 µM]
CN1CCN(CCOC2Cc3ccccc3Sc3ccc(Cl)cc32)CC1 (stereo not given)	0	?	?	-2%	-91*	?
CN1C(=O)c2ccccc2N(C)C1c1ccc2c(c1)OCO2 (stereo not given)	0	-2%	3	25µM*	7	-11%
O=c1c2cc(F)ccc2sn1-c1ccc(F)cc1	6	?	2	-10%	0	nt

Screening data deposited in PubChem BioAssay by National Center for Advancing Translational Sciences (NCATS).
